PubChem BioAssay AID1117319 (Southern Research Institute, 2015)
“And” between values parts separate entries of the source, which are not always exact repeats. Equal entries are not always repeated. Screen size: about 260,000 compounds; about 1,500 (0.58%) were called active. Not shown: some 5% with an inconclusive outcome.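 The calls were made as follows: active = inhibition above a set limit at one or more doses, reproduced on every date tested; inconclusive = results disagree between test dates, or hit never tested in dose response; inactive = the rest.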 Not all results are given here. Potency and affinity values are given separately.

target: Virion infectivity factor (Human immunodeficiency virus type 1 group M subtype B (isolate BH10)) + Virion infectivity factor (Human immunodeficiency virus type 1 group M subtype B (isolate BRU/LAI)) + Virion infectivity factor (Human immunodeficiency virus type 1 group M subtype B (isolate PCV12)) + Virion infectivity factor (Human immunodeficiency virus type 1 group M subtype B (isolate HXB2)) + DNA dC->dU-editing enzyme APOBEC-3G (Homo sapiens) (UniProt P69720+P69721+P69722+P69723+Q9HC16); experiment: inhibitors of Vif binding to APOBEC3G peptide, primary screen, biochemical, TR-FRET, GST-Vif 1-94, biotin-A3G peptide, dose response retest (AID 1117319); details: active compounds read high;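 also: Vif residues 1-94 fused to GST binding biotinylated APOBEC3G peptide 110-148; 0% = full assay without inhibitor and 100% = GST in place of GST-Vif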

inhibition, inactive:
O=C(NCC1CCCO1)c1ccc(CS(=O)(=O)c2ccc(Cl)cc2)o1 (stereo not drawn) 0.48%
Cc1ccc(CC(=O)NNC(=O)c2cccs2)cc1C -2.08%
O=c1cc(CO)oc(C(Nc2ccccn2)c2ccc(C(F)(F)F)cc2)c1O (stereo not drawn) 10.8%
COc1ccc(C(Nc2ccccn2)c2oc(CO)cc(=O)c2O)cc1 (stereo not drawn) 20.9%
CN(c1ccccc1)S(=O)(=O)c1ccc(C(=O)NCC2CCCO2)cc1 (stereo not drawn) 6.12%
O=[n+]1c2c(n([O-])c3c1CCCC3)CCCC2 3.36%
O=[n+]1c2c(n([O-])c3cc(F)c(N4CCCC4)cc31)CCC2 25.7%
O=[n+]1c2c(n([O-])c3ccccc31)CCCC2 9.07%
CCOc1ccc2c(c1)n([O-])c1c([n+]2=O)CCCC1 23.4%
O=[n+]1c2c(n([O-])c3cc(F)ccc31)CCCC2 11.7%
Cc1ccc2c(c1)n([O-])c1c([n+]2=O)CCCC1 1.62%
O=[n+]1c2c(n([O-])c3cc(Br)ccc31)CCCC2 30%
O=[n+]1cc(-c2ccc(Br)cc2)n([O-])c2c1CCC2 3.02%
Cc1ccc2oc3nc(C)c(C(=O)O)cc3c(=O)c2c1 3.05%
CCN(CC)CCn1c(=S)[nH]c2cc(C(=O)NCCc3ccc(OC)c(OC)c3)ccc2c1=O -5.2%
S=c1[nH]nc2nnc3ccccc3n12 -8.57%
COCCN1C(=O)c2[nH]nc(-c3ccccc3O)c2C1c1ccc(OC)cc1 (stereo not drawn) 4.2%
CCOC(=O)C1=C(C)N(C)C(=S)NC1c1cc(OC)ccc1OC (stereo not drawn) 29.4%
Cc1ccc(NC(=O)N2CCC(C(=O)Nc3ccc(C)cc3C)CC2)cc1 -2.75%
COC(=O)C1CCN(S(=O)(=O)c2c[nH]c(=O)[nH]c2=O)CC1 -3.67%
CC(C)CN(CC(C)C)S(=O)(=O)N1CCC(C(=O)N2CCc3ccccc3C2)CC1 10.1%
O=C(CSc1ccc2nnc(-c3ccccn3)n2n1)N1CCOCC1 5.93%
CCOC(=O)C=Nc1c(N)n(C)c(=O)n(C)c1=O -1.01%
CCCCSc1c(C)c2cc3c(cc2[nH]c1=O)OCO3 -11.4%
COc1cc(C(=O)NC(=S)NCc2ccco2)cc(OC)c1OC 5.31%
COc1cc(C(=O)NCc2ccco2)cc(OC)c1OC -2.63%
N#CC1=C(N)OC2=C(CC/C2=C\c2ccccc2)C1c1ccccc1 (stereo not drawn) 22.4%
Cc1ccc(/C=C2\CCC3=C2OC(N)=C(C#N)C3c2ccc(C)cc2)cc1 (stereo not drawn) 20.9%
CCOC(=O)N1CCN(C(=O)CN(Cc2ccccc2)S(=O)(=O)c2ccc(OC)c(Cl)c2)CC1 -0.5%
O=C(OCc1nc2scc(-c3ccccc3)c2c(=O)[nH]1)c1cc([N+](=O)[O-])ccc1Cl 1.37%
CCN(CC)CCNC(=O)Cn1nc(Cc2cccnc2)c2ccccc2c1=O -0.43%
O=C(Nc1cccc2c1CCCC2)C1CCCN(S(=O)(=O)c2cccc3nonc23)C1 (stereo not drawn) 22.9% and -4.27%
N#CC1=C(Nc2ccccc2)SC=C(c2ccc(F)cc2)N=C1N1CCOCC1 -6.08%
N#CC1=C(Nc2ccccc2)SC=C(c2ccccc2)N=C1N1CCOCC1 23.5%
COc1ccc(CCNC(=O)CC(Cc2ccc(C)cc2)C(=O)O)cc1OC (stereo not drawn) -5.29%
CCc1ccc(C(=O)COC(=O)c2cnc(C)cn2)cc1 2.17%
COc1ccc(N=C2S/C(=C\c3ccc(C)s3)C(=O)N2CC(C)C)cc1 -0.05%
CCCN1C(=O)/C(=C/c2ccc(C)o2)SC1=Nc1ccc(OC)cc1 23.9%
Cc1cccc(Cc2ccc(Cl)nn2)c1 3.42%
COc1cc(CCCN2C(=O)C(=O)NC[C@@H]2c2ccccc2)cc(OC)c1OC -0.8%
COc1cccc(CN2CCN(Cc3cccc4nonc34)CC2CCO)c1 (stereo not drawn) -3.03%
Cc1ccccc1CN1C[C@@H]2C[C@@H](c3cn[nH]c3-c3ccc(F)cc3)N3CCC[C@@]23C1=O 6.1%
CN1CCN(c2nc3ccccc3nc2NS(=O)(=O)c2ccc(Br)cc2)CC1 4.67%
O=S(=O)(Nc1nc2ccccc2nc1N1CCN(c2ccccc2)CC1)c1ccc(F)cc1 10.6%
CC(C)CNC(=O)COCc1cc(-c2ccc3c(c2)OCO3)on1 5.26%
COc1ccc(Cl)cc1C(=O)OCC(=O)NC(=O)c1cccn1C -9.04%
COc1ccc(S(=O)(=O)N2CCCC2CNC(=O)C(=O)NCc2ccccc2)cc1 (stereo not drawn) -0.59%
CCC(=O)NCC(c1ccco1)N1CCN(c2ccc(OC)cc2)CC1 (stereo not drawn) 2.46%
CCc1ccc(C(=O)Nc2cc(C)ccc2F)s1 -4.32%
O=C1NCCc2c1[nH]c1ccccc21 18.5%
c1ccc2c3c([nH]c2c1)CCNC3 -5.47%
COc1cc2[nH]c(=O)n(CCCCCC(=O)N3CCN(c4ccccn4)CC3)c(=O)c2cc1OC -2.43% and 26.2%
CCC(=O)N1CC2(CC(c3cccc(NC(=O)CC(c4ccccc4)c4ccccc4)c3)=NO2)C[C@H]1C(N)=O (stereo partly drawn) 4.04%
O=C(CSc1nc2ccccc2c(=O)n1-c1ccccc1)NCc1ccc2c(c1)OCO2 -2.26%
COc1ccccc1-n1c(SCC(=O)c2ccc(O)cc2O)nc2cc([N+](=O)[O-])ccc21 11.3%
Cc1cccc(-n2c(SCC(=O)NCc3ccc4c(c3)OCO4)nc3ccccc3c2=O)c1 19.8%
CC(Sc1nc2cc([N+](=O)[O-])ccc2n1-c1ccc(F)cc1)C(=O)NCc1ccc2c(c1)OCO2 (stereo not drawn) -9.4%
O=C(CN1CCN(c2ccccc2)CC1)c1c[nH]c2ccccc12 -7.04%
COc1cccc(/C=C2\Oc3cc(OC(=O)N4CCOCC4)ccc3C2=O)c1 0.99%
O=C(CN(CCO)Cc1ccccc1)N1CCN(S(=O)(=O)c2ccccc2)CC1 0.45%
C/C=C/c1ccc(OCCCn2cncn2)c(OC)c1 -2.59%
COc1ccc(C2C(C#N)=C(N)Oc3c2ccc2cccnc32)cc1OC (stereo not drawn) 18.2%
COC(=O)C1=C(C)NC(C)=C(C(=O)OC)C1c1cc2cc(C)ccc2[nH]c1=O -2.33%
Cc1ccc(C(=O)Nc2ccc3[nH]c(=O)[nH]c3c2)c(C)c1 -1.2%
C=CCn1c(SCc2nc3ccccc3[nH]2)nnc1-c1cccc(OC)c1 7.4%
Cc1nc2ccc(S(=O)(=O)NCC(=O)NCCN3CCCCCC3)cc2s1 -0.42%
CSc1nc(N2CCOCC2)c2c3c(sc2n1)CCCC3 2.91%
Cc1nc(N2CCOCC2)c2c3c(sc2n1)CCC3 -7.05%
C=CCN(C(=O)c1csnn1)C(C(=O)NC(C)(C)C)c1ccncc1 (stereo not drawn) 8.31%
O=C(c1ccc(CNS(=O)(=O)c2ccccc2)cc1)N1CCN(c2ccccn2)CC1 5.22%
Oc1ccc2ccccc2c1N=Nc1ccc(F)cc1 7.15% and 5.32%
Oc1[nH]c2ccccc2c1N=Nc1ccc(F)cc1 -2.74%
CCOC(=O)CC(NC(=O)c1cccs1)c1ccc(C)cc1 (stereo not drawn) -0.96%
CCCCOc1ccccc1C1NC(=O)CCC1[N+](=O)[O-] (stereo not drawn) -4.07%
COc1ccccc1/C=C/C=N/NC(=O)Cc1cccs1 -10.6%
O=C(Cc1cccs1)N/N=C/C=C/c1ccccc1 4.16%
O=C(CNC(=O)c1cccs1)N/N=C/c1ccco1 10.8%
O=C(N/N=C/C=C\c1ccco1)c1cccs1 2.49%
O=C(c1ccncc1)N1N=C(C2CC2)CC1(O)C(F)(F)F (stereo not drawn) -2.38%
CCOC(=O)c1c(C)oc(=O)c(CC)c1O -0.93%
Cc1ccc(S(=O)(=O)N2C[C@H]3C(=O)C[C@@H](c4ccc(Cl)cc4)N(S(=O)(=O)c4ccccc4C)[C@H]3C[C@H]2c2ccccc2)cc1 -0.22%
O=C(CSCc1c(Cl)cccc1Cl)NN=C1CCCC1 15.1%
CCOC(=O)C1CCCN(c2c(NCC3CCCN3CC)c(=O)c2=O)C1 (stereo not drawn) 1.77%
CC(=O)N1Cc2ccccc2CC1C(=O)NCc1ccccc1F (stereo not drawn) 0.3%
CCc1nc2ccc(C(=O)NCCc3ccco3)cc2nc1CC 9.44%
O=C(NC1CCCCC1)c1cc(-c2ccco2)on1 2.76%
CCOCCCNC(=O)c1ccc2nc(-c3ccc(OC)c(OC)c3)c(-c3ccc(OC)c(OC)c3)nc2c1 -0.07%
CCCNC(=O)c1ccc2nc(-c3ccccc3)c(-c3ccccc3)nc2c1 -1.93%
CCc1nc2ccc(C(=O)NCc3ccco3)cc2nc1CC 3.69%
O=C(NCCO)c1ccc(Cl)c(Cl)c1 -3.78%
O=C(O)c1ccc2nc(-c3ccco3)c(-c3ccco3)nc2c1 -0.3%
C=CCNC(=O)c1ccc2nc(-c3ccccc3)c(-c3ccccc3)nc2c1 -4.35%
CC(=O)Nc1ccccc1S(=O)(=O)CC1CC1(Cl)Cl (stereo not drawn) 4.64%
